Measurements published in PubChem BioAssay (NCI).
The panel holds about 79,000 compounds, 15% with a hit somewhere; the sample as a whole holds those more often. Activity calls are given as the source filed them. No stated cut-off is given here; in the data, active means growth inhibition above about 70%; inactive means the rest.

Experiments:
[1] = NCI Yeast Anticancer Drug Screen. Data for the rad50 strain (AID 155);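 further: 0% = growth of vehicle-only cultures of the same strain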; settings: S. cerevisiae rad50 strain growth inhibition; at 50.0 µM; active compounds read high
Outline: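 A DNA repair-deficient yeast mutant serves as the test organism; compound-induced growth inhibition is calculated against vehicle-treated cells.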

[2] = NCI Yeast Anticancer Drug Screen. Data for the mec2-1 strain (AID 157); settings: S. cerevisiae mec2-1 strain, at 50.0 µM, active compounds read high
Outline: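 Using mec2-1 yeast: add compound, measure growth, express inhibition versus vehicle-treated cultures.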

[3] = NCI Yeast Anticancer Drug Screen. Data for the sgs1 mgt1 strain (AID 161);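 further: 0% = growth of cultures given vehicle only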; settings: S. cerevisiae sgs1 mgt1 strain, at 50.0 µM, active compounds read high
Outline: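 Yeast cells carrying a defined DNA-repair defect were exposed to test compounds. Growth inhibition was measured relative to vehicle-treated controls.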

[4] = NCI Yeast Anticancer Drug Screen. Data for the cln2 rad14 strain (AID 165);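 further: 0% = growth equal to vehicle treated cultures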; settings: S. cerevisiae cln2 rad14 strain, at 50.0 µM, active compounds read high
Outline: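 Yeast strain cln2 rad14, bearing defects in cell cycle control and DNA repair, serves as the test system; values reflect growth inhibition compared with vehicle.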

[5] = NCI Yeast Anticancer Drug Screen. Data for the bub3 strain (AID 167); settings: S. cerevisiae bub3 mutant strain, at 50.0 µM, active compounds read high
Outline: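 Inhibition values come from growth of compound-treated mutant yeast normalised to vehicle-treated controls.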

[6] = NCI Yeast Anticancer Drug Screen. Data for the mlh1 rad18 strain (AID 175); settings: S. cerevisiae mlh1 rad18 strain growth inhibition; at 50.0 µM; active compounds read high
Outline: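 Steps: expose repair-defective yeast to compound; measure growth; express inhibition against vehicle-treated controls.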

Measured: growth inhibition

CC1CCC(C(C)C)C(OC(=O)c2ccccc2O)C1 (stereo unspecified)
inactive: [1] 16.1% | [2] 6.9% | [3] -11.3% | [4] 33.5% | [5] 12% | [6] 35.5%

O=C1C(=O)N(C2CCCCC2)C(=S)N1C1CCCCC1
inactive: [1] -31.9% | [2] -30.1% | [3] -62.1% | [4] -2.5% | [5] -5.2% | [6] 12.3%

CC(C)(C)OC(=O)N/N=C(/N)Cc1ccc(Cl)cc1
inactive: [1] -4.05% | [2] 19.4% | [3] -6.2% | [4] -13.9% | [5] -14.2% | [6] 6.4%

C=C(C)[C@@H]1CC=C(CO)CC1
inactive: [1] 15.7% | [2] -1.95% | [3] 0.45% | [4] 22.1% | [5] 28.3% | [6] 8.4%

C=CCCCN(c1ccc(C(=O)OCC)cc1)S(=O)(=O)c1ccc(C)cc1
inactive: [1] 28.3% | [2] -11.4% | [3] 12.1% | [4] 12.7% | [5] -6.1% | [6] 4.2%

N#CC1CC2c3ccccc3C1([N+](=O)[O-])c1ccccc12 (stereo unspecified)
inactive: [1] 54.5% | [2] 26.9% | [3] 12.8% | [4] 43% | [5] 45%
active: [6] 70.7%

Nc1nc(C(F)(F)F)nc(N)c1N
inactive: [1] 7.6% | [2] 11% | [3] 15.1% | [4] 3.2% | [5] -5.95% | [6] 14.6%

CC12CC3(C)CC(C)(C1)CC(C(NC(C)(C)C)C(=O)O)(C2)C3 (stereo unspecified)
inactive: [1] 16.8% | [2] 20.1% | [3] 11.9% | [4] 5.7% | [5] 18.9% | [6] 21.2%

CC/C=C(\C)C(C#N)(CC)C(=O)OCC (stereo unspecified)
inactive: [1] 4.65% | [2] -12.7% | [3] -4.6% | [4] 2.75% | [5] -20.4% | [6] 9.2%

COc1ccc(C2=C(N)c3c(Cl)cccc3C2=O)cc1
inactive: [1] 6.35% | [2] 3.4% | [3] 30.2% | [4] 14.8% | [5] 21.5% | [6] -58.2%

CC(=O)Oc1ccc(OC(C)=O)c(C(=O)O)c1
inactive: [1] 15.1% | [2] -2.65% | [3] 2.9% | [4] -39.3% | [5] -2.3% | [6] 17.4%

CCCOC(=O)OCCC
inactive: [1] -9.8% | [2] -37.3% | [3] -4.9% | [4] 2.9% | [5] -31.8% | [6] -10.9%

O=C(c1ccccc1)c1cc(Cl)ccc1NCn1nnc2ccccc21
inactive: [1] -47.9% | [2] -22.1% | [3] -40.8% | [4] -21.8% | [5] -49.5% | [6] -30.1%

CC(C)(C)c1ccc(C(=O)N2CCOC23CCCCC3)cc1
inactive: [1] -11.7% | [2] -20.1% | [3] 7.25% | [4] 3.2% | [5] 17.1% | [6] -38.5%

Cc1cc(=O)c2cc(-c3ccccc3)ccc2[nH]1
inactive: [1] -1% | [2] 4.4% | [3] -13.4% | [4] 0.05% | [5] -1.5% | [6] 2%

O=C(O)c1ccc(-c2ccc(C(=O)O)cc2I)c(I)c1
inactive: [1] 25.2% | [2] 2.2% | [3] 6.25% | [4] -5.25% | [5] 0.15% | [6] 10%

O=C(Nc1cccc(Cl)c1Cl)Oc1ccc(Cl)cc1C(=O)c1ccccc1
inactive: [1] -7.8% | [2] -1% | [3] -17.1% | [4] 4.5% | [5] -12.9% | [6] -27.4%

COc1ccc(/C(=N\NC(=O)NN)C(c2ccc(OC)cc2)C2(O)C(=O)Nc3c(Cl)cc(Cl)cc32)cc1 (stereo unspecified)
inactive: [1] 6.2% | [2] -7.75% | [3] -57% | [4] -16.8% | [5] 8.6% | [6] -10.2%

CC(=O)Nc1ccc(Cc2cc([N+](=O)[O-])cc([N+](=O)[O-])c2)cc1
inactive: [1] -0.1% | [2] -14.6% | [3] 2.75% | [4] -50.9% | [5] 24.9% | [6] -18.6%

CCOC(=O)C(C)(OCC)OCC
inactive: [1] -13.4% | [2] -13.2% | [3] -17.2% | [4] -8.55% | [5] -0.3% | [6] 11.9%

C=C1C(=O)OC2CC(=C)C3CC=C(C)C3CC12 (stereo unspecified)
inactive: [1] 41.8% | [2] 21.5% | [3] 19% | [4] 41.6% | [5] 25.8% | [6] 44.1%

O=c1cc(-c2ccccc2)[nH]c2ccc(N3CCOCC3)cc12
inactive: [1] -37.7% | [2] 0.25% | [3] -41.6% | [4] -18.9% | [5] -15.8% | [6] -31.4%

O=C1CCNC(=O)N1
inactive: [1] 33.7% | [2] -7.35% | [3] 4.75% | [4] 21.1% | [5] -10.2% | [6] 23.4%

CC(=O)NN
inactive: [1] -5.25% | [2] 0.45% | [3] -0.8% | [4] -1.65% | [5] 11.5% | [6] -16.1%

OCCCNc1nc2cc(Cl)ccc2o1
inactive: [1] 9.2% | [2] 22.6% | [3] 16.1% | [4] -31.1% | [5] 7.9% | [6] -14.9%

CN(C)C1C(CO)OC(n2cnc3c(N)ncnc32)C1O (stereo unspecified)
inactive: [1] 21.2% | [2] 12.8% | [3] -19.4% | [4] 22% | [5] -11.8% | [6] -82.2%

CCC(COCC(CC)C(=O)O)C(=O)O (stereo unspecified)
inactive: [1] 11.3% | [2] 1.1% | [3] 18.6% | [4] 19.1% | [5] 12.7% | [6] 15.2%

CCCCCCC(C)OC(=O)CCl (stereo unspecified)
inactive: [1] -0.55% | [2] -6.4% | [3] 2.25% | [4] 6.1% | [5] 1.25% | [6] 0.95%

N#C/C(=C/C=C/c1ccccc1)c1ccc([N+](=O)[O-])cc1
inactive: [1] 22% | [2] 23.4% | [3] 24.8% | [4] -8.2% | [5] 36.5% | [6] 18.9%

O=S(=O)(O)c1ccccc1/C=N\N=C\c1ccccc1S(=O)(=O)O
inactive: [1] 10.8% | [2] 1.85% | [3] 11.7% | [4] 17.4% | [5] -6.4% | [6] 12.8%

O=C1CCCCC(=O)Nc2ccc3nc4ccccc4c(c3c2)SCCCCCCCCSc2c3ccccc3nc3ccc(cc23)N1
inactive: [1] -13.4% | [2] -9.65% | [3] 2.55% | [4] -6.05% | [5] -2.3% | [6] -4.2%

O=C1CCCC/C1=C1/SC(=Nc2ccccc2)C(=Nc2ccccc2)N1c1ccccc1
inactive: [1] 21.2% | [2] 16.1% | [3] 16.2% | [4] 31% | [5] 19.1% | [6] 8.6%

Cc1ccc2c3nc4ccccc4c-3csc2c1
active: [1] 99.2% | [2] 99.4% | [3] 99.4% | [4] 99% | [5] 99.2% | [6] 99.3%

O=C(Nc1ccc(Nc2ccc(NC(=O)c3ccccc3)c3c2C(=O)c2ccccc2C3=O)c2c1C(=O)c1ccccc1C2=O)c1ccccc1
inactive: [1] 6.8% | [2] -15.6% | [3] 6.05% | [4] 6.1% | [5] -1.95% | [6] -9.1%

CCOC1(c2ccccc2)OC(=O)c2ccccc21 (stereo unspecified)
inactive: [1] 18.9% | [2] 3.15% | [3] 9.8% | [4] 16.7% | [5] 2.4% | [6] 11.7%

c1cc2cc3c4c5c(cc6ccc7cc8cc9c%10c8c8c7c6c5c8c5c%10c(c1C9N1CCOCCOCCOCCOCCOCC1)c2c45)C3 (stereo unspecified)
inactive: [1] -15.1% | [2] -2.35% | [3] 3.1% | [4] 17.7% | [5] 3.35% | [6] -9.9%

COc1cccc(C2c3cc4c(cc3OC(NNC(N)=O)C2C)OCO4)c1O (stereo unspecified)
inactive: [1] -12.8% | [2] -8.6% | [3] 2.55% | [4] 9.9% | [5] -2.75% | [6] -7.35%

O=S(CCCl)c1ccccc1 (stereo unspecified)
inactive: [1] -8.3% | [2] -13.2% | [3] 3.35% | [4] 10.4% | [5] -7.05% | [6] 4.9%

Cc1cc(O)c(C(c2ccc3c(c2)OCO3)c2c(O)cc(C)[nH]c2=O)c(=O)[nH]1
inactive: [1] 31.1% | [2] 17.2% | [3] -4.35% | [4] -1.1% | [5] 0% | [6] -34%

N#CCCSC(=S)C(C#N)C(=N)c1ccccc1 (stereo unspecified)
inactive: [1] 13.2% | [2] 2.25% | [3] 14.2% | [4] 1.5% | [5] -18.9% | [6] 10.3%

COc1ccc(CCN2CCc3c(C)c(C#N)c4nc5ccccc5n4c32)cc1OC
inactive: [1] 5.75% | [2] 26% | [3] 28.5% | [4] 12.1% | [5] 52.4% | [6] 34.5%
